Compound activity as filed in PubChem BioAssay.
MITF primary: blocks human microphthalmia-associated transcription factor. inhibition, % at 2.6 µM. AlphaScreen MITF homodimerization, bead proximity signal. 650,000 compounds, 0.91% hits; in the data active = inhibition above about 50%;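 note: 0% = vehicle wells with protein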
TEAD-YAP block: TEAD-YAP interaction inhibition; HEK-TIYL cells, TEAD-Gal4/YAP UAS-luciferase luminescence; inhibition, % at 9.12 µM; 640,000 compounds, 1.4% hits; in the data active = inhibition above about 32%;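 note: 0% = median of test compound wells and 100% = reference inhibitor wells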
FBW7 activator: activators of human E3 ligase FBW7 | 650,000 compounds, 0.13% hits | Q969H0 | AlphaScreen FBW7–phospho-cyclin E peptide binding, activator screen | normalized activity (activation), % at 26.1 µM; in the data active = normalized activity above about 1.9%;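 note: purified mutant Fbw7 with reduced substrate affinity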
Target sequence (Q969H0 whole entry, looked up): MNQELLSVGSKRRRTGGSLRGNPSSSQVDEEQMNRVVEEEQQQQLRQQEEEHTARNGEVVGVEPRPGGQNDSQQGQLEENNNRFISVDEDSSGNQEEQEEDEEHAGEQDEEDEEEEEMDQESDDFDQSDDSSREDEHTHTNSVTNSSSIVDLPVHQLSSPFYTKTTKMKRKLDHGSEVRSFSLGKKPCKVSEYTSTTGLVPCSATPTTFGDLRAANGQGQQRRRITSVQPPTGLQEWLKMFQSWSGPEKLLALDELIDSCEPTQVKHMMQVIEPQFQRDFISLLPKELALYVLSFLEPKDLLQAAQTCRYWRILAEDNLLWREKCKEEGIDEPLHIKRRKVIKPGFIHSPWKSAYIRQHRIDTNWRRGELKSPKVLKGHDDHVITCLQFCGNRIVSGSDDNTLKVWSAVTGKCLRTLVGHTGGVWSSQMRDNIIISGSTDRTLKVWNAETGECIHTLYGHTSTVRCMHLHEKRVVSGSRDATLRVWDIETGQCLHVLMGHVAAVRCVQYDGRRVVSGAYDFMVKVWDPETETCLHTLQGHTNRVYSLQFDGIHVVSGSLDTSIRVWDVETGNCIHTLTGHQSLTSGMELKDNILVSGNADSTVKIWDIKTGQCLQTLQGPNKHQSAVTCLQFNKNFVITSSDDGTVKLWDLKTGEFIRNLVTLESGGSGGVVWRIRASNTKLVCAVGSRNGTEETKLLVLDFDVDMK
GPR151 activ: human GPR151 activation | Q8TDV0 | PathHunter beta-arrestin GPR151 cells, luminescence | activation, % at 11.2 µM | 650,000 compounds, 1% hits; in the data active = activation above about 4.9%;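 note: 0% = median of compound wells and 100% = cells with positive control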
* marks the source's active call; other numbers are inactive results. Compounds with a hit are over-represented: about 3.5% of the library has one in this group of screens.

SMILES	MITF primary	TEAD-YAP block	FBW7 activator	GPR151 activ
COc1ccc(C(=O)Nc2ccc3c(c2)OCCO3)cc1	1	66*	0	-7
CC(C)[C@@H](CO)Nc1ccc2ncc(-c3ccc(N)cc3)n2n1	9	31	17*	-1
O=S(=O)(NCc1ccncc1)c1ccc(Br)s1	-8	34*	0	4
CN1C(=O)C(=Cc2ccc(I)o2)C(=O)N(C)C1=S	81*	-1	0	1
O=C(NCc1ccc(C(F)(F)F)nc1)c1ccc2cncc(-c3ccccc3)c2n1	13	49*	0	1
NCCCC[C@@H]1NC(=O)[C@@H]2C[C@H](NC(=O)Nc3cccc(Cl)c3)CN2C1=O	-4	-3	0	-1
Cc1ccc(NC2C=CS(=O)(=O)C2)cc1C (stereo not given)	7	33*	0	-3
CCOc1ccccc1NC(=O)c1cnc(N2CCN(c3ccccn3)CC2)c2ccccc12	8	55*	0	1
CC(CCn1cccn1)NC(=O)c1cc(COc2ccc3ncccc3c2)on1 (stereo not given)	10	16	0	1
COc1ccc([C@@H]2CCN(CC(=O)Nc3nccs3)C[C@H]2O)cc1	-11	0	0	0
Brc1ccc(C2=Nn3c(nnc3-c3ccccc3)SC2)cc1	10	-6	0	0
CCOc1cc(C=O)ccc1OCC(=O)NCc1ccccc1	3	13	0	0
OCc1ccc(-c2cnc3ccc(NC4CCC(O)CC4)nn23)cc1 (stereo not given)	9	51*	0	2
COc1ccccc1CCNC(=O)c1ccc2c(c1)CC(c1nc3ccc(-c4ccnc(N)n4)cc3[nH]1)CO2 (stereo not given)	-7	29	3.0*	-1
O=C1N=C(N2CCOCC2)S/C1=C\c1c2ccccc2cc2ccccc12	15	5	0	1
CCCC(=O)NC(c1cccc([N+](=O)[O-])c1)c1ccc2cccnc2c1O (stereo not given)	31	66*	-2	1
COc1ccc2cc(-c3nc(-c4ccccc4)no3)c(=O)oc2c1	4	59*	0	0
COc1ccc(C2Nc3ccccc3C(=O)N2Cc2ccco2)cc1COc1ccc(Cl)cc1 (stereo not given)	-7	-18	0	0
Cc1cc(C(=O)N=c2sc3cc4c(cc3n2C)OCCO4)nn1C	6	38*	0	-4
CCOc1cc(/C=C2/NC(=O)N(Cc3ccccc3F)C2=O)cc([N+](=O)[O-])c1O	22	3	0	-1
CC(C)(C)CN1CCNC(=O)C1CC(=O)NCc1cn2ccsc2n1 (stereo not given)	0	-12	0	-1
O=C(CSc1cccc2cccnc12)N1CCCCC1	-8	-19	0	0
CCOc1ccc(C(=O)Nc2nc3ccccc3s2)cc1	-3	57*	0	-7
O=C(Nc1ccc2c(c1)OC(F)(F)O2)c1ccc(Cl)c([N+](=O)[O-])c1	10	34*	0	0
COc1ccc(C(NC(=O)c2cccnc2)c2cc(Cl)c3cccnc3c2O)cc1 (stereo not given)	6	40*	0	1
SMILES	MITF primary	TEAD-YAP block	FBW7 activator	GPR151 activ
Cc1ccc(NC(=O)c2ccc(Cl)cc2[N+](=O)[O-])nc1	13	41*	0	0
O=C(N/N=C/c1sc2ccccc2c1O)c1ccc(O)cc1O	37	47*	-1	3
COc1ccc(-c2noc(CN3CCCN(c4ccc(F)cc4)CC3)n2)c(OC)c1OC	6	-16	0	0
NC(=O)C1CCN(C(=O)COc2ccc(Cl)cc2Br)CC1	-8	-4	0	0
Cc1cnc(C)c(-c2cc(F)c3c(c2)CC(CNC(=O)CCc2c[nH]c4ccccc24)O3)n1 (stereo not given)	15	-6	0	0
C=C(C)CCC(C)N1CCC(Oc2cccc(C(=O)NCCOC)c2)CC1 (stereo not given)	4	3	0	-1
Cc1cccc(/C=N/NC(=O)c2ccccn2)c1O	13	55*	-2	-6
Cc1cnc(Nc2ccc(N3CCOCC3)cc2)nc1Nc1ccc(N2CCOCC2)cc1	9	42*	0	5
OC(CNCC1CCCCC1)COc1ccccc1 (stereo not given)	-5	-5	0	0
COc1ccccc1CC(=O)Nc1ccc(C)cc1C	-13	-2	0	-2
O=C(NCC1CCCN(Cc2ccc3c(c2)CCO3)C1)c1n[nH]c2ccccc12 (stereo not given)	-9	-2	0	-1
COc1ccc(S(=O)(=O)Nc2ccc(C)cn2)cc1	11	-9	2.5*	-2
Cc1ccc(-c2csc(NC(=O)C3CCCCC3C(=O)O)n2)s1 (stereo not given)	1	0	0	0
OCCCNc1ccc2ncc(-c3ccc(Oc4ccccc4)cc3)n2n1	10	50*	0	1
